What all share (assay): DAPPL (digital affinity profiling via proximity ligation, sequencing); 10 mM Tris-HCl pH 7.5, 50 mM NaCl, 1 mM DTT, 4% glycerol, room temperature, 30 min; GST-TFs on glutathione beads, 16-mer random dsDNA library, 0.1% formaldehyde crosslink after washing; high values mean tight binding
Conditions in all cases: protein: recombinant; tags: N-terminal GST; dsDNA, one strand shown

One assay has as its target T1, ELK1 (Homo sapiens, UniProt P19419 1-428).
T1 sequence: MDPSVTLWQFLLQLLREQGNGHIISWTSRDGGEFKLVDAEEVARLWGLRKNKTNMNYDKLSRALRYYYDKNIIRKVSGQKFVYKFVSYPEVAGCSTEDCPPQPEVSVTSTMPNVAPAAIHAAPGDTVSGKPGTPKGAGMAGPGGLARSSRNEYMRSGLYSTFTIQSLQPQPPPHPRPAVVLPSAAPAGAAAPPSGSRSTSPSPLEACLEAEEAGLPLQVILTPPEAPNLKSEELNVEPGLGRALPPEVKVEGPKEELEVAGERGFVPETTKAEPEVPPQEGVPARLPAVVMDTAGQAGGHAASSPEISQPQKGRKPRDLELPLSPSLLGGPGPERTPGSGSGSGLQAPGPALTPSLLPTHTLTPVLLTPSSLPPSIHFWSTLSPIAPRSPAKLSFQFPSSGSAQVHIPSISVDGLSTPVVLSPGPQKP
The method, boiled down:
(§1)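 Beads coated with glutathione captured GST-fused human transcription factors that had been expressed in yeast, and the factors were then given DNA barcodes and pooled with a tag-only sample. The pools were incubated with 200 nmole of a random double-stranded 16-mer DNA library in Tris/NaCl/DTT/glycerol buffer for 30 min at room temperature, washed, crosslinked with 0.1% formaldehyde and proximity-ligated with BsaI/T4 ligase at 37 °C for 1 h. PCR amplification and Illumina NextSeq500 sequencing came last. Binding signal is each hexamer's read frequency for a factor divided by its frequency for the tag-only sample.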

In the next assay the target is T2, GABPA (Homo sapiens, UniProt Q06546 1-454).
T2 sequence: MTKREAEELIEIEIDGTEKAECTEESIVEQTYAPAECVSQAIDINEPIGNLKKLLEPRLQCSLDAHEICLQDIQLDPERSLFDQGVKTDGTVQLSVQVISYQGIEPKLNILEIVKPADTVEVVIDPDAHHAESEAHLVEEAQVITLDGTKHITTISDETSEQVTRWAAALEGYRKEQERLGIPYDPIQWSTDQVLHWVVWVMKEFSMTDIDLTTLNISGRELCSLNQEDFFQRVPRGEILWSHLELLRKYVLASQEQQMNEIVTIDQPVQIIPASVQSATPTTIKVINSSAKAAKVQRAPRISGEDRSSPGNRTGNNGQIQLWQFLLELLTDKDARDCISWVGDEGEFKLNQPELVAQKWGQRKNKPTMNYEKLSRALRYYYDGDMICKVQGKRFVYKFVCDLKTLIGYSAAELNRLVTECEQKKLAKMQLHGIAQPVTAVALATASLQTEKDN
The method, boiled down: as §1

The next assay addresses T3, ERG (Homo sapiens, UniProt P11308 1-479).
T3 sequence: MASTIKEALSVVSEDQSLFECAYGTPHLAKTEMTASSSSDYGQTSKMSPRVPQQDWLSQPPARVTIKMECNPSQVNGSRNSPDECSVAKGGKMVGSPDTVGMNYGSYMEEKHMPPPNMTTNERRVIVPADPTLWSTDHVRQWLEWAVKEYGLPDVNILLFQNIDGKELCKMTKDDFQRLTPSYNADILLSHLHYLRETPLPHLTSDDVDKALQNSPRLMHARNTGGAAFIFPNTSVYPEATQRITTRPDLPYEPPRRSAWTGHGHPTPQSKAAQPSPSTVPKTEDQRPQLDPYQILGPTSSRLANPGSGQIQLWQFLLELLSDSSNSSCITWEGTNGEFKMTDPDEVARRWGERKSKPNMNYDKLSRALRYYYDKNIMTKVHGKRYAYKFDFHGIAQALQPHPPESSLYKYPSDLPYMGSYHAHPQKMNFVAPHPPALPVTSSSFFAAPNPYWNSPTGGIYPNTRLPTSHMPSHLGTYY
Put shortly:
as §1

A further assay deals with ELF1 (Homo sapiens, UniProt P32519 1-619). Put shortly: as §1
ELF1, sequence (P32519 whole entry): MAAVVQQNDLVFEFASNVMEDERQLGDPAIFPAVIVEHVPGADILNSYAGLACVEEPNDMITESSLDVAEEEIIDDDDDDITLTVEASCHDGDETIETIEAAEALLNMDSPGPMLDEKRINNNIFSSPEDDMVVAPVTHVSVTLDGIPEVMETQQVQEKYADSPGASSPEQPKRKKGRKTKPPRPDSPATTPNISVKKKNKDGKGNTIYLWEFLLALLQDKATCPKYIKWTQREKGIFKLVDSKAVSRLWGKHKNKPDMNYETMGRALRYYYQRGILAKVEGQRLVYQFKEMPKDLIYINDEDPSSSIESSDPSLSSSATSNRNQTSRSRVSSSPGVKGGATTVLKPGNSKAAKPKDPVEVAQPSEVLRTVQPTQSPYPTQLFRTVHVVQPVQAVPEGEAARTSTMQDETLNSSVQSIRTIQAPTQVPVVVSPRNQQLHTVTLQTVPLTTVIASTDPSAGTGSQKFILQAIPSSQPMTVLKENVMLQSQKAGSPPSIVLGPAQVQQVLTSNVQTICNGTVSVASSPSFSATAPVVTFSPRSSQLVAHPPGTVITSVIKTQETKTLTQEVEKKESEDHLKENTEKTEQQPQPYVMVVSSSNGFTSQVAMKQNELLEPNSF
For the next assay, the target named is T4, EHF (Homo sapiens, UniProt Q9NZC4 1-300).
T4 sequence: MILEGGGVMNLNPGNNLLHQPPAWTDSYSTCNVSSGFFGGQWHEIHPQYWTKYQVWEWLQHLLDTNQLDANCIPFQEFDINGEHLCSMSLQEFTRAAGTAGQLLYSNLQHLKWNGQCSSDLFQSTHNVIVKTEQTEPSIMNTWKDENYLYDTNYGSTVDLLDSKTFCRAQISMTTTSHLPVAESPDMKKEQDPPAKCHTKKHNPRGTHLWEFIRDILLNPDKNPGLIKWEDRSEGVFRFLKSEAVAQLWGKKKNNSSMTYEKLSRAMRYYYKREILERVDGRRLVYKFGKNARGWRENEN
The method, boiled down: as §1

The target in another assay is SPI1 (Homo sapiens, UniProt P17947 1-270). The method, boiled down: as §1
The next assay has as its target SPIB (Homo sapiens, UniProt Q01892 1-262). Put shortly:
as §1

In a further assay the target is T5, FEV (Homo sapiens, UniProt Q99581 1-238).
T5 sequence: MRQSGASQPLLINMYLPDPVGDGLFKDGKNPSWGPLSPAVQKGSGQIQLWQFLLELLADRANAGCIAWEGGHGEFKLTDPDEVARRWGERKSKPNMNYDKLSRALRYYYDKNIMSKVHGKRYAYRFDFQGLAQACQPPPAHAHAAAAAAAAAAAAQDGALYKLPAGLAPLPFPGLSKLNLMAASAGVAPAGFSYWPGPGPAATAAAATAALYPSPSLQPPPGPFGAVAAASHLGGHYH
Put shortly:
as §1

For the next assay, the target named is ETV5 (Homo sapiens, UniProt P41161 1-510). The method, boiled down:
as §1

The target in the next assay is ELF4 (Homo sapiens, UniProt Q99607 1-663). Put shortly: as §1
ELF4, sequence (Q99607 whole entry): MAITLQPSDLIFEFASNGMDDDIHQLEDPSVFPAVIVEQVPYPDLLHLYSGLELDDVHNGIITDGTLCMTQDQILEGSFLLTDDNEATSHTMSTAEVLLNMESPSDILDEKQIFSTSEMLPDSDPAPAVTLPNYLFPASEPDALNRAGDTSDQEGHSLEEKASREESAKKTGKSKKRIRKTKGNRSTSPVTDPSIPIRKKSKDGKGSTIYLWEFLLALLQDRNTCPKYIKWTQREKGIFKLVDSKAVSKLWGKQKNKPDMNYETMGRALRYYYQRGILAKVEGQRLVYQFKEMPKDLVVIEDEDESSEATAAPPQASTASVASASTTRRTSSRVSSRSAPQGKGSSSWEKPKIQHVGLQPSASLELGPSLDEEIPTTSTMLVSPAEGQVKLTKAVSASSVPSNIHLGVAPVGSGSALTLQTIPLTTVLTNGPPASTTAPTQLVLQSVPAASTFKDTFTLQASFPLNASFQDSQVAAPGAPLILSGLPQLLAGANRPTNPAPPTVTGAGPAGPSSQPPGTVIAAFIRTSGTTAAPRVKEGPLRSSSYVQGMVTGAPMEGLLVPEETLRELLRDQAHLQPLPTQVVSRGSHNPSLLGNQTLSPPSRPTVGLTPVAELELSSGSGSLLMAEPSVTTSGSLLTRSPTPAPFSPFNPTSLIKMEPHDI
A further assay addresses T6, ELK4 (Homo sapiens, UniProt P28324-2 1-405).
T6 sequence: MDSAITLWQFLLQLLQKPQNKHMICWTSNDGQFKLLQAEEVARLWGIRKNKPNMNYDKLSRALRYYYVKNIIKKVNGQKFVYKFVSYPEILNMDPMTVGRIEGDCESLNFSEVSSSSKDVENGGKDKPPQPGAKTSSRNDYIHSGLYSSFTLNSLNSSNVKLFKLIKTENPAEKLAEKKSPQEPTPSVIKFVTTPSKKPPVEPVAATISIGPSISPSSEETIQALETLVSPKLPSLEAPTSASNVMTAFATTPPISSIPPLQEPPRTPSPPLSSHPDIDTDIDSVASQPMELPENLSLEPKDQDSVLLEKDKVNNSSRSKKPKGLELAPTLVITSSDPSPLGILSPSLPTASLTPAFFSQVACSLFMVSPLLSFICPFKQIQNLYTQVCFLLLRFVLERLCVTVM
Put shortly: as §1

The target of the next assay is T7, ETV2 (Homo sapiens, UniProt O00321 1-342).
T7 sequence: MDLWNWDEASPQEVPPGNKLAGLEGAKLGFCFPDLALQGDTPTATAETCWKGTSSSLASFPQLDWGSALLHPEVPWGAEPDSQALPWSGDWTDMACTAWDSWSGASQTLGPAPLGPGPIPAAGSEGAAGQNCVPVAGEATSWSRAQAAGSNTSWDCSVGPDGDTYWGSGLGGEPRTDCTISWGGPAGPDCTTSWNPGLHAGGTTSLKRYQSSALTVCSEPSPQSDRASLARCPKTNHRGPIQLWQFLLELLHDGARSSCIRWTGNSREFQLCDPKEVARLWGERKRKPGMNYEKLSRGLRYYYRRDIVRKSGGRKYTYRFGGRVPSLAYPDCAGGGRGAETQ
The method, boiled down: as §1

Another assay has as its target ETV1 (Homo sapiens, UniProt P50549 1-477). Put shortly: as §1
Another assay addresses T8, ERF (Homo sapiens, UniProt P50548 1-548).
T8 sequence: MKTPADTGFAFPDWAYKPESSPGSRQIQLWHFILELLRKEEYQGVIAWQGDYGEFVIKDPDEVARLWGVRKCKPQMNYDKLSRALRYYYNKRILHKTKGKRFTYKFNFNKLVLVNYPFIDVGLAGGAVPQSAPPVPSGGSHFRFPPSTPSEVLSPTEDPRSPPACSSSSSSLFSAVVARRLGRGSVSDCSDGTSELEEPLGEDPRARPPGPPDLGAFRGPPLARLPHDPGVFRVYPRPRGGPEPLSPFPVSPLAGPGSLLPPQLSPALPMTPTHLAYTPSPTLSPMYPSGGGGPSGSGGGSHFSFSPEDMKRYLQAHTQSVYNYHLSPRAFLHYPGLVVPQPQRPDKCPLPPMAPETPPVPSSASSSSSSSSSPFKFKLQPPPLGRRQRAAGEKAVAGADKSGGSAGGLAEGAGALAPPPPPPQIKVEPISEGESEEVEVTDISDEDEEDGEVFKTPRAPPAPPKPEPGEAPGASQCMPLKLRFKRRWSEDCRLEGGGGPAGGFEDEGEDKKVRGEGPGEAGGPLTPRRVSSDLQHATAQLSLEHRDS
Put shortly:
as §1

A further assay has as its target T9, ETV3L (Homo sapiens, UniProt Q6ZN32 1-361).
T9 sequence: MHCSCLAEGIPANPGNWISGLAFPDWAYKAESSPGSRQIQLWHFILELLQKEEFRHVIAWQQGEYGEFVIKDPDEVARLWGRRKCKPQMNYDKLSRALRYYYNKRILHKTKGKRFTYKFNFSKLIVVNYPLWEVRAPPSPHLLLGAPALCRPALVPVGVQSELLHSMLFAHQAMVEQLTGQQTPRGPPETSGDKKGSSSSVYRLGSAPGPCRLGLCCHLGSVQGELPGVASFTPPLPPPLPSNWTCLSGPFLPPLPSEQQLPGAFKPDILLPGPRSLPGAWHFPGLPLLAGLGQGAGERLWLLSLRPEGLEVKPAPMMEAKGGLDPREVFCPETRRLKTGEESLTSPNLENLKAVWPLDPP
Put shortly: as §1

For a further assay, the target named is T10, ETS2 (Homo sapiens, UniProt P15036 1-469).
T10 sequence: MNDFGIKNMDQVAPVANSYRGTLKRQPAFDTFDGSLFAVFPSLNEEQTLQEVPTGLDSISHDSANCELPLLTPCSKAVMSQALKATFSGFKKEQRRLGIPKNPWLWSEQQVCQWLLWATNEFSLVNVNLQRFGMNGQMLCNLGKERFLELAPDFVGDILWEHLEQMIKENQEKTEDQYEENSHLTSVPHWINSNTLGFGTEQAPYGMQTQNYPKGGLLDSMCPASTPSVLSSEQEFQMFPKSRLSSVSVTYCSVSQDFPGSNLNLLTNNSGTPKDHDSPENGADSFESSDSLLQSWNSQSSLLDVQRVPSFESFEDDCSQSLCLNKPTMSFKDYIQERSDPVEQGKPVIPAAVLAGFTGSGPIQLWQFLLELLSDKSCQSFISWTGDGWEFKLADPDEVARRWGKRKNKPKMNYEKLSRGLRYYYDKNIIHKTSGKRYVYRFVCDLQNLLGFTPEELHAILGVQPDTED
The method, boiled down: as §1

The next assay concerns the target T11, SPDEF (Homo sapiens, UniProt O95238 1-335).
T11 sequence: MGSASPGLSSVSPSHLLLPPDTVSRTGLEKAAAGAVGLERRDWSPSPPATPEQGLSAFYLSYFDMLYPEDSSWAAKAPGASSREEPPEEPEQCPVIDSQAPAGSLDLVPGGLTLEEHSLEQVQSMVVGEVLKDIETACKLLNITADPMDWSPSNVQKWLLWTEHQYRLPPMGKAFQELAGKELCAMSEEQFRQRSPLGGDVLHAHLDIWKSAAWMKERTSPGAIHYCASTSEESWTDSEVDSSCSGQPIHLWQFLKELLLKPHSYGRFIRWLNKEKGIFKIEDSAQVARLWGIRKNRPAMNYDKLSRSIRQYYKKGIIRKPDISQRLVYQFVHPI
The method, boiled down:
as §1

A further assay concerns the target T12, ETV7 (Homo sapiens, UniProt Q9Y603 1-341).
T12 sequence: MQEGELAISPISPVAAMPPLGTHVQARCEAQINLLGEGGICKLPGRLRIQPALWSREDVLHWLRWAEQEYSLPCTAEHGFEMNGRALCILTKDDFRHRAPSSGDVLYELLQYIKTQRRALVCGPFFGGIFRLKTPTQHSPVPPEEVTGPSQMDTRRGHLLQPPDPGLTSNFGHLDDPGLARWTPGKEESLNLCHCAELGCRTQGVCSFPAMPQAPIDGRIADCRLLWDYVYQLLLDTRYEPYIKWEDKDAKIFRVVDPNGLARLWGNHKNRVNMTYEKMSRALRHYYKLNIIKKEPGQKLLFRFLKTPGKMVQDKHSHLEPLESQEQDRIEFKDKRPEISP
The method, boiled down:
as §1

The next assay deals with T13, ETV3 (Homo sapiens, UniProt P41162-2 1-143).
T13 sequence: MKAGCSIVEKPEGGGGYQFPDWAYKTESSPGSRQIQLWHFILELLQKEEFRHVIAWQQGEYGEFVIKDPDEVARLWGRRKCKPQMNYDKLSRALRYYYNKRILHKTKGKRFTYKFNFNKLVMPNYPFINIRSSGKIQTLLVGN
The method, boiled down: as §1

The target of a further assay is ETV6 (Homo sapiens, UniProt P41212 1-452). Put shortly: as §1
ETV6, sequence (P41212 whole entry): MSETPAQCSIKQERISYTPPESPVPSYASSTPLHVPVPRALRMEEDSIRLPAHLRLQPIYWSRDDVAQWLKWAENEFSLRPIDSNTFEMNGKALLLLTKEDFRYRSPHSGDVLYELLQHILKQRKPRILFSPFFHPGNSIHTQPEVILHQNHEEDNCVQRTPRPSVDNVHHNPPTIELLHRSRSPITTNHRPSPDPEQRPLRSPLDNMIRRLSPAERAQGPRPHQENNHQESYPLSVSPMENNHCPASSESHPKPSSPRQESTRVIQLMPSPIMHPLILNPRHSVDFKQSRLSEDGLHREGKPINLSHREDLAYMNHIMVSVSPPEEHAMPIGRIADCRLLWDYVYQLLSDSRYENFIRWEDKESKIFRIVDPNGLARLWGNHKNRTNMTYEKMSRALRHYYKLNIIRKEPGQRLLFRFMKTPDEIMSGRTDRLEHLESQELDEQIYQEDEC

ETV1, sequence (P50549 whole entry): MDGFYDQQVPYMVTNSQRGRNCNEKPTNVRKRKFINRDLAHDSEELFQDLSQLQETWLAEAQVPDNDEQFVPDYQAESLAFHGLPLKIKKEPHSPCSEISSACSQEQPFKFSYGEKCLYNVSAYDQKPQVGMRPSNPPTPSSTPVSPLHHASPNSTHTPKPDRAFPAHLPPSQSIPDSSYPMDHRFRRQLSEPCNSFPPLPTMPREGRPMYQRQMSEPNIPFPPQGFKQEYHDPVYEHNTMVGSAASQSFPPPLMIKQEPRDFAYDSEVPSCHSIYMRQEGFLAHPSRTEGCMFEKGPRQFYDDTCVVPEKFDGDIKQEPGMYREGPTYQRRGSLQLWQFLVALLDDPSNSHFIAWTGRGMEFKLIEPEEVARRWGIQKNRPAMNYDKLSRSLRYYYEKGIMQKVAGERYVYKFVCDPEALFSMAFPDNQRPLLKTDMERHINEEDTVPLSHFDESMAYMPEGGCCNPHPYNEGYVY
SPIB, sequence (Q01892 whole entry): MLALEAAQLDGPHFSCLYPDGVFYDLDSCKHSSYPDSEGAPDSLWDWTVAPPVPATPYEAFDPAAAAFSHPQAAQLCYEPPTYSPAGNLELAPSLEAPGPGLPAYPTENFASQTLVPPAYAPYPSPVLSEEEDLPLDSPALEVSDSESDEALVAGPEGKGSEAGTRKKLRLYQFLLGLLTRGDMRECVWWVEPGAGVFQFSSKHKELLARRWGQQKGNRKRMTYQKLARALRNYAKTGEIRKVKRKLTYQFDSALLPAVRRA
ETV5, sequence (P41161 whole entry): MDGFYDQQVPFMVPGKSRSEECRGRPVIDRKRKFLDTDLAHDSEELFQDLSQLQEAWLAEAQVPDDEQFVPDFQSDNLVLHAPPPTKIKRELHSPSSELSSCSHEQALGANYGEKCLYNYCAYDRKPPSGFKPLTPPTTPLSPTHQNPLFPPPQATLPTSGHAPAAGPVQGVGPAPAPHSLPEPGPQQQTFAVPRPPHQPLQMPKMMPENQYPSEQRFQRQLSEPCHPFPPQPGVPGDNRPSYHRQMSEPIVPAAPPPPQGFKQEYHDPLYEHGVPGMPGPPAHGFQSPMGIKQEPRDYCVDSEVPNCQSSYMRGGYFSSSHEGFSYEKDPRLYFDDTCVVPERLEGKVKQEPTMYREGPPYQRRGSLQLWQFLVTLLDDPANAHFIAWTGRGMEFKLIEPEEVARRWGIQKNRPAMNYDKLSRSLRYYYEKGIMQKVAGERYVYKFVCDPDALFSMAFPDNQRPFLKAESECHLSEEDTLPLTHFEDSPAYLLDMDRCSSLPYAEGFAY

Take TGTAAC: the binding signal with ELK1 is 1.21 fold enrichment (6-mer frequency, TF over GST control); in the assay with GABPA it was 1.09 fold enrichment (6-mer frequency, TF over GST control); with ERG it was 1.18 fold enrichment (6-mer frequency, TF over GST control); in the assay with ELF1, 1.28 fold enrichment (6-mer frequency, TF over GST control); with EHF it was 1.36 fold enrichment (6-mer frequency, TF over GST control); with SPI1 it was 1.36 fold enrichment (6-mer frequency, TF over GST control). The binding signal with SPIB is 1.16 fold enrichment (6-mer frequency, TF over GST control); with FEV it was 1.23 fold enrichment (6-mer frequency, TF over GST control); with ETV5, 1.24 fold enrichment (6-mer frequency, TF over GST control); with ELF4, 1.2 fold enrichment (6-mer frequency, TF over GST control); with ELK4, 1.37 fold enrichment (6-mer frequency, TF over GST control); with ETV2 it was 1.21 fold enrichment (6-mer frequency, TF over GST control). In addition, the binding signal was 1.28 fold enrichment (6-mer frequency, TF over GST control) with ETV1; 1.23 fold enrichment (6-mer frequency, TF over GST control) with ERF; 1.15 fold enrichment (6-mer frequency, TF over GST control) in the assay with ETV3L; 1.32 fold enrichment (6-mer frequency, TF over GST control) with ETS2; 1.23 fold enrichment (6-mer frequency, TF over GST control) with SPDEF; 1.18 fold enrichment (6-mer frequency, TF over GST control) in the assay with ETV7. In addition, the binding signal with ETV3 was 1.24 fold enrichment (6-mer frequency, TF over GST control); in the assay with ETV6, 1.2 fold enrichment (6-mer frequency, TF over GST control).

For the origin of these results see publication PMC7862700, “An all-to-all approach to the identification of sequence-specific readers for epigenetic DNA modifications on cytosine”.
